# Records with an inconclusive call do not appear. Activity calls are given as the source filed them. Unless noted, no rule for the calls is given here.
# What was measured:
# [1] = qHTS for Inhibitors of the vitamin D receptor (VDR): Hit Validation using a Texas Red Assay (AID 602201; active = well fitted curve in the direction sought with a large enough effect; an effect the other way counts as inactive or inconclusive; also: potency is read from the fitted curve at half-maximal effect); conditions: VDR coregulator binding, Texas Red fluorescence polarization; agonist-bound VDR ligand-binding domain
# In short: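 After a 2-hour room-temperature incubation, polarization of Texas-Red emission was read (Ex 595 nm/Em 615 nm). Final mix contained 7 nM Texas Red, 1.5 uM VDR-LBD and LG19078.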
# [2] = qHTS profiling for inhibitors of Plasmodium falciparum (3D7) proliferation (AID 743322);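 also: infected erythrocytes exposed to compound for 72 h before lysis; 100% = DMSO vehicle wells and 0% = 0.29 µM artemisinin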; conditions: P. falciparum 3D7 proliferation; at 28.7 µM (top of the series)
# In short: (§1)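 Erythrocytes infected with P. falciparum (0.3% parasitemia, 2.5% hematocrit) incubated with compounds 72 h at 37 C, 5% CO2. Lysis with saponin/Triton buffer containing SYBR Green I, overnight at room temperature in the dark; DNA fluorescence (485/535 nm) normalised to 0.29 uM artemisinin and DMSO.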
# [3] = qHTS profiling for inhibitors of Plasmodium falciparum (DD2) proliferation (AID 743323); conditions: lower = more inhibition; at 28.7 µM (top of the series)
# In short: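 Parasite proliferation measured via DNA-dye fluorescence, as uninfected erythrocytes lack DNA. Cultures at 0.3% parasitemia and 2.5% hematocrit incubated 72 h with compound; signal scaled between vehicle and 0.29 uM artemisinin wells.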
# [4] = qHTS profiling for inhibitors of Plasmodium falciparum (HB3) proliferation (AID 743324; active = well fitted curve in the direction sought with a large enough effect; an effect the other way counts as inactive or inconclusive;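 also: 100% = DMSO vehicle wells and 0% = artemisinin-treated control wells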); conditions: Plasmodium falciparum HB3 blood-stage proliferation; at 28.7 µM (top of the series)
# In short: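 P. falciparum HB3 grown in erythrocytes (0.3% parasitemia, 2.5% hematocrit final) with compound for 72 h at 37 C, 5% CO2. Parasite DNA detected by SYBR Green after saponin/triton lysis overnight; normalized to 0.29 uM artemisinin and DMSO.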
# [5] = qHTS profiling of the MIPE4 collection as inhibitors of Plasmodium falciparum (DD2) proliferation (AID 743345); conditions: P. falciparum Dd2 in erythrocytes, SYBR Green DNA, 72 h; at 28.5 µM (top of the series)
# In short: as §1
# [6] = qHTS profiling of the MIPE4 collection as inhibitors of Plasmodium falciparum (HB3) proliferation (AID 743347);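 also: plate controls were DMSO vehicle wells for no effect and artemisinin wells for full effect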; conditions: P. falciparum HB3 in erythrocytes, SYBR Green DNA, 72 h; at 28.5 µM (top of the series)
# In short: as §1
smiles,measurement,setting,value
O=C1c2ccccc2CCC1CNCCc1ccc(O)cc1 (stereo unspecified),Potency,[1],28.2 µM (active)
OC[C@H]1OC([S-])[C@H](O)[C@@H](O)[C@H]1O.[Au+] (stereo partly specified),remaining parasite growth % (stronger effect = lower value),[2],86.3%
same,"activity, percent of control",[3],98.2%
same,"remaining proliferation (% of control), lower = more inhibition",[4],78.1%
C[C@H](CCC(=O)O)[C@H]1CCC2C3CC[C@@H]4C[C@H](O)CC[C@]4(C)C3CC[C@@]21C (stereo partly specified),"parasite growth remaining, % of DMSO control (lower = more inhibition)",[5],97.2%
same,"growth, % of control",[6],98.2%
